4MU fluor: qHTS Assay for Spectroscopic Profiling in 4-MU Spectral Region; AID 589, 2007; compound autofluorescence, 340/450 nm, 4-MU equivalents; active compounds read high; 59,000 tested, 11% active; max dye-equivalent concentration, M; in the data active = max dye-equivalent concentration above about 10 nM; inconclusive = mostly about 1.1 nM to 9.6 nM
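Compounds in 100 mM Tris, pH 8.0, incubated 15 min at room temperature, then fluorescence read at 340 nm excitation/450 nm emission. Signal converted to 4-MU dye-equivalent concentration using an on-plate six-point 4-MU standard curve.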
AID923: qHTS Assay for Allosteric/Competitive Inhibitors of Caspase-1: Spectroscopic Profiling in AFC Spectral Region | compound fluorescence, AFC spectral region (405/520 nm) | Potency, µM (top dose mostly 57.5 µM), inactives show at the highest dose fluorescence increase, most hits filed as activators | 75,000 tested, 1.1% active; note: potency is the fitted concentration of half-maximal effect; 0% is about no effect
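Baseline compound fluorescence (AFC region, 405 nm ex/520 nm em) taken from the intercept of kinetic reads with 50 nM caspase-1 and 5 uM Ac-WEHD-AFC; normalized to an on-plate AFC standard curve; compounds titrated up to 57 uM.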
HADH2 inh: qHTS Assay for Inhibitors of HADH2 (Hydroxyacyl-Coenzyme A Dehydrogenase, Type II); 3-hydroxyacyl-CoA dehydrogenase type-2 (Homo sapiens), Q99714; recombinant HADH2, NADH fluorescence, beta-hydroxybutyryl-CoA; Potency, µM (series often up to 57.1 µM), for inactives: at the highest dose activity change, negative = inhibition, hits mostly inhibitors; 73,000 tested, 3.4% active; AID 886, 2007; note: potency is the fitted concentration of half-maximal effect; % is set by controls: 0 for no effect and ±100 for the full control effect; nearly all actives have a fitted effect of over 60% in size
Target sequence (Q99714 whole entry, looked up, one chain of several): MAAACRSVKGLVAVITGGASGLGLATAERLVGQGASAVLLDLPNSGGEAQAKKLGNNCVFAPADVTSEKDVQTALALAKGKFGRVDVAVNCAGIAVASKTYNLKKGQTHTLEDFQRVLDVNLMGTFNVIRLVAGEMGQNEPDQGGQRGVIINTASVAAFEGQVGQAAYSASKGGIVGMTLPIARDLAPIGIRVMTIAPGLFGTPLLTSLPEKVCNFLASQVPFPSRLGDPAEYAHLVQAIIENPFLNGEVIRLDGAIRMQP
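His-tagged recombinant enzyme from E. coli, 20 nM, preincubated 15 min RT with compound; reaction started with 1 mM NAD+ and 90 uM beta-hydroxybutyryl-CoA in 100 mM Tris-HCl pH 9.0. NADH fluorescence (ex 360/em 450) read over 4 min; last-minus-first difference.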
CRE-bla Fsk: Cell signaling CRE-BLA (Fsk stim). 71,000 tested, 2.5% active. AID 662, 2007. Potency, µM (highest dose often 38.2 µM), for inactives: at the top dose activity change, negative = inhibition, hits mostly activators. CHO CRE-bla reporter (cAMP response element driving beta-lactamase), forskolin EC10, beta-lactamase ratio; active = well fitted activation curve with a large enough effect in the signal ratio, with a control signal flat, not every such curve was filed as active; inconclusive = small, poorly fitted or top-dose-only effect, or effect the other way, or a change in a side signal; the % refers to the signal ratio; note: potency is the fitted concentration of half-maximal effect; % of control where 0% means no effect
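qHTS titration format; CRE-bla CHO reporter; stimulus EC10 NKH 477, a water-soluble forskolin. Read: CCF4 460/530 nm ratio. Potency expressed as AC50 for activators or inhibitors.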
A350 autofl: qHTS Assay for Spectroscopic Profiling in A350 Spectral Region; Compound autofluorescence, 340/450 nm, Alexa 350 dye-equivalents; active compounds read high; max dye-equivalent concentration, M; 59,000 tested, 11% active; in the data active = max dye-equivalent concentration above about 10 nM; inconclusive = mostly about 1.1 nM to 9.6 nM
HSD17B inh: qHTS Assay for Inhibitors of HSD17B4, hydroxysteroid (17-beta) dehydrogenase 4; 3-hydroxyacyl-CoA dehydrogenase type-2 (Homo sapiens), Q99714; recombinant HSD17B10, NADH fluorescence kinetic; Potency, µM (highest dose often 57.1 µM), for the others: at the top dose activity change, negative = inhibition, most hits filed as inhibitors; 75,000 tested, 7.6% active; AID 893, 2007;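 note: the protocol describes HADH2 (HSD17B10) and not the HSD17B4 of the title; potency is the fitted concentration of half-maximal effect; % is set by controls: 0 for no effect and ±100 for the full control effect; nearly all actives have a fitted effect of over 70% in size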
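Enzyme plus compound, 15 min room temperature; substrate mix added (NAD+ 1 mM, beta-hydroxybutyryl-CoA 90 uM final); plates read kinetically for NADH fluorescence. HADH2 was His-tagged, E. coli-derived, 20 nM.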
The depositor's hits bear a star; i = inactive; ? = inconclusive; . = no result shown; [ ] = another dose, or the depositor's remark. Hits are enriched below; roughly 14% of the tested compounds scored in any of these assays. Unless noted, calls come from the whole dose curve; as a rule, active = well fitted curve in the direction sought with a large enough effect; inconclusive = small, poorly fitted or top-dose-only effect, or another doubt; inactive = no such curve, though single readings can be large; an effect the other way counts as inactive or inconclusive.

SMILES	4MU fluor	AID923	HADH2 inh	CRE-bla Fsk	A350 autofl	HSD17B inh
COc1nc(-c2ccccc2)ccc1-c1noc(-c2cccnc2)n1	?	1%	16µM*	?	1.1e-08M*	25µM*
Cc1cc(C)nc(SCCc2cccc[n+]2C)n1	i	0%[11.5 µM]	?	10%[7.6 µM]	i	-4%[11.4 µM]
COc1ccc(OC)c(NC(=O)C2=C(C)Nc3ncnn3C2c2cccs2)c1 (stereo not given)	1.2e-07M*	-1%	-2%	23%	1.6e-07M*	-6%
CN(C)Cc1ccccc1-c1ccc2ncnc(NCc3cccs3)c2c1	i	-1%	9%	-9%	i	9%
c1ccc2nc(CC[C@@H]3CCCCN3)ccc2c1	i	-4%[11.5 µM]	1%[11.4 µM]	6%[7.6 µM]	i	3%[11.4 µM]
